SMILES strings stand for the structures. About 3,700 (1%) of roughly 360,000 compounds were called active. Cut-off read from the data, not from the text of the source: active = activation above about 30%; inactive = the rest. Many of the other results were omitted from the sample, so actives are more common in it than they were.

Sequence of D(1A) dopamine receptor (Homo sapiens) (P21728 whole entry, looked up): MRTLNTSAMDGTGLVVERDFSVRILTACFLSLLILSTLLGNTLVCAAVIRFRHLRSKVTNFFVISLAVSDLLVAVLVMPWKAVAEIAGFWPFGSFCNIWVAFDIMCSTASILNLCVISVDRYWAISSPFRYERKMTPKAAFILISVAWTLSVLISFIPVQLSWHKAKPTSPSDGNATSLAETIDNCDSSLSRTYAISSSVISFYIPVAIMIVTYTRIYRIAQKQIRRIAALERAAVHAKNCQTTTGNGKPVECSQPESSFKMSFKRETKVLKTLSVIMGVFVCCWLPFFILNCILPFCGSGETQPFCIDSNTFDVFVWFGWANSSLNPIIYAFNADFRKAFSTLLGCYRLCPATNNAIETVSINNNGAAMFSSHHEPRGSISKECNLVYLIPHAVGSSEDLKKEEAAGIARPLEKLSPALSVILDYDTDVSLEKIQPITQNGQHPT

This assay addresses D(1A) dopamine receptor (Homo sapiens) (UniProt P21728). Nature of the assay: Allosteric Agonists of the Human D1 Dopamine Receptor: qHTS. Note: 0% is about no effect. The conditions noted are these: HEK293 T-REx D1 cells, calcium flux, agonist mode; at 2 µM; hits give high values. The method, boiled down: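 Inducible HEK293 T-REx D1 cells, force-coupled to calcium signalling, were plated at 4000 cells/well with tetracycline and held overnight at 30 C. After no-wash calcium dye loading, compound-evoked calcium rise over 180 s flagged agonists.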
For orientation: In qHTS, concentration-response curves come from the screen itself.
In the case of `COc1cc(NC(=O)c2ccccc2NS(=O)(=O)c2ccc(Cl)s2)cc(OC)c1`, the activation is 32.7% (active).

Take `COc1ccc(-c2nc3nc(C)cc(C)n3c2Nc2c(C)cccc2C)cc1`: the activation is 7.65% (inactive).

For the compound `N#CN1CCC(NS(=O)(=O)c2cccc(F)c2)C1` (centres undefined), the activation is 0.986% (inactive).

Turning to `Cc1ccc2nc(N3CCN(c4cccc(Cl)c4)CC3)c3nnnn3c2c1`, the activation was 0.249% (inactive).

On to `CC(C)(C)N(Cc1ccccc1)C(=O)c1ccncc1`, for which the activation is -0.455% (inactive).

In the case of `COc1ccc(OC)c(NC(=O)CSC2=Nc3ccccc3C3=NC(CC(=O)NCc4ccc(F)cc4)C(=O)N23)c1` (centres undefined), the activation was -0.058% (inactive).

In the case of `CCOc1ccc(N(CC)C(=O)C2CCN(S(=O)(=O)c3cccc4nonc34)CC2)cc1`, the activation was 0.273% (inactive).

In the case of `O=C(/C=C/c1cn(CC(O)CN2CCc3ccccc32)c2ccccc12)c1ccc(Br)cc1` (centres undefined), the activation is 11.4% (inactive).

Take `CCN(C(=O)Cn1cc(S(=O)(=O)N2CCN(c3ccccc3F)CC2)c2ccccc2c1=O)c1ccc(C)c(C)c1`: the activation is 11.2% (inactive).

With `O=C(Cc1ccc(S(=O)(=O)N2CCOCC2)s1)NCCC(c1ccccc1)c1ccccc1`, the activation is 2.27% (inactive).

Take `Cc1ccc(CNC(=O)c2cccc3c2C(=O)c2ccc(N4CCC(C)CC4)cc2S3(=O)=O)cc1`: the activation was 179% (active).

Regarding `Cn1nnnc1SCCCNCc1ccc(Cl)cc1`, the activation was 8.22% (inactive).

In the case of `COc1cc(CN(C(=O)c2ccccc2Br)c2ccccn2)cc(OC)c1OC`, the activation was -2.08% (inactive).

For `Cc1ccc(C(=O)CC2(O)C(=O)N(CCc3ccccc3)c3ccc(Br)cc32)cc1` (centres undefined), the activation was 9.1% (inactive).

Turning to `COc1ccc(OC)c(NC(=O)CSC2=Nc3ccccc3C3=NC(CC(=O)NCCc4ccccc4)C(=O)N23)c1` (centres undefined), the activation is 1.84% (inactive).

Regarding `CC(CCc1ccccc1)NC(=O)COC(=O)c1ccc(F)cc1` (centres undefined), the activation is 10.8% (inactive).

`Cc1cccc(NC(=O)CN(c2ccc(C(C)C)cc2)S(=O)(=O)c2c(C)nn(C)c2C)c1C`: the activation was 3.58% (inactive).

Consider `O=C(C[n+]1cc(Br)cc2ccccc21)c1ccc(F)cc1`, for which the activation is 39.6% (active).

Turning to `CSCCC(NC(=O)COc1ccccc1)C(=O)OCC(=O)c1cc2ccccc2o1` (centres undefined), the activation is 5.5% (inactive).

For `Cc1ccc(Cl)cc1N(C)C(=O)Cn1nc(Cc2cccnc2)c2ccccc2c1=O`, the activation is 3.19% (inactive).

For `N#C/C(=C/c1ccc(N2CCOCC2)o1)C(=O)N1CCOCC1`, the activation is 51.4% (active).

With `O=C(/C=C/c1ccc(N2CCOCC2)cc1)c1ccccc1`, the activation was 108% (active).

With `Cc1ccc(O)c(/C=N/NC(=O)COc2ccc3c(C)cc(=O)oc3c2)c1`, the activation is 3.75% (inactive).

For `Cc1nc(-c2ccc(Cl)cc2)sc1C1(C)CC(c2ccccc2F)=NO1` (centres undefined), the activation was 6.23% (inactive).

Take `S=C(Nc1ccc(Br)cc1)NC1CCN(Cc2ccccc2)CC1`: the activation was 39.5% (active).

Take `O=C(Cn1c(COc2ccccc2)nc2ccccc21)Nc1cc(Cl)c(Cl)cc1Cl`: the activation is -0.172% (inactive).

On to `Cc1ccc(C(C)(C)C)c(OCCCCN2CCCC2)c1`, for which the activation was 8.62% (inactive).

For `C=CCSc1nnc(N2C(=O)C(O)=C(C(=O)c3ccco3)C2c2ccc(F)cc2)s1` (centres undefined), the activation was 54.8% (active).

In the case of `CC(=O)OC1=C(C(C)=O)N(Cc2ccccc2)S(=O)(=O)c2ccccc21`, the activation was -0.292% (inactive).

For the compound `Cc1ccc(NC(=O)CCCNC(=O)c2ccc(Cl)cc2)cc1S(=O)(=O)N1CCOCC1`, the activation is 0.321% (inactive).

For `COc1ccc(-c2c3c(=O)n(C)c(=O)n(C)c3c3c(C)nc4ccccc4n23)cc1`, the activation is -0.834% (inactive).

For `COc1ccccc1Nc1c2c(nc3ccc(NC(=O)/C=C/c4cc(OC)c(OC)c(OC)c4)cc13)CCCC2`, the activation was -0.5% (inactive).

In the case of `O=C(Nc1cc(Cl)cc(Cl)c1)c1ccc2c(c1)N(Cc1cccc(Cl)c1)C(=O)c1ccccc1S2=O` (centres undefined), the activation is 6.19% (inactive).

Turning to `Oc1ccc(-c2nc3ccc(Cl)cn3c2Nc2ccc3c(c2)OCO3)cc1`, the activation was 2.27% (inactive).

For the compound `O=C(NCc1ccccc1)C(=O)NCC(c1ccco1)S(=O)(=O)c1ccc(Cl)cc1` (centres undefined), the activation is 0.796% (inactive).

As for `O=c1c2ccccc2[nH]c(=S)n1CCN1CCC(=C(c2ccc(F)cc2)c2ccc(F)cc2)CC1`, the activation was 0.942% (inactive).

Take `COc1ccc(C(=O)C2CCCN(S(=O)(=O)c3cccc(C)c3)C2)c(C)c1` (centres undefined): the activation is 12.7% (inactive).

Take `COc1ccc(CCC(=O)NCCc2csc(-c3ccc(Cl)cc3)n2)cc1`: the activation is 5.93% (inactive).

With `Cc1ccc(NC(=O)c2ccc(CN3CC(=O)N4CCCCC4C3=O)cc2)c(Cl)c1` (centres undefined), the activation is 1.1% (inactive).

`COc1ccc(NC(=O)c2ccco2)cc1NC(=O)COc1ccc(C)c(C)c1`: the activation was -1.09% (inactive).

With `CCOc1ccc(Br)cc1CSC(=N)N`, the activation was 21.9% (inactive).

`COc1ccc(NC(C)=O)cc1NC(=O)CN1CCN(C2c3ccccc3-c3ccccc32)CC1`: the activation is 1.82% (inactive).

As to `O=C(CNC(=O)c1ccc(Br)o1)NCC1CCCO1` (centres undefined), the activation is 0.969% (inactive).

Consider `COc1cccc(NS(=O)(=O)c2ccc3[nH]cc(C(=O)NCCCOC(C)C)c(=O)c3c2)c1`, for which the activation is 122% (active).

With `Cc1cccc(NC(=O)c2ccc3nc(C(C)C)oc3c2)c1C`, the activation is 2.14% (inactive).

For `Cc1c2cnn(-c3ccccc3)c(=O)c2c(C)n1C(C)C(=O)Nc1ccc(Br)cc1F` (centres undefined), the activation was 34.5% (active).

As to `O=C(Cc1ccc(Cl)cc1)NC(=S)Nc1ccccc1O`, the activation is 35.4% (active).

On to `Cc1ccc2[nH]c(=O)c(-c3nc4c(C)cccn4c3NCc3ccco3)cc2c1`, for which the activation was 1.97% (inactive).

Take `CC1CCN(S(=O)(=O)c2ccc3c(c2)N(CC(=O)NCCc2ccccc2)C(=O)CO3)CC1`: the activation was 1.33% (inactive).

For `CCN(CC(=O)Nc1c(F)cccc1F)C(=O)c1ccc(S(=O)(=O)N2CCCCC2)cc1`, the activation is -0.0233% (inactive).

As to `Nc1cc(N2CCCCCC2)c2nonc2c1[N+](=O)[O-]`, the activation is 34.1% (active).

Turning to `CC(=O)c1c(C)n(S(=O)(=O)c2ccc(Cl)cc2)c2ccc(NS(=O)(=O)c3ccc(Cl)cc3)cc12`, the activation was 2.47% (inactive).

Consider `Cc1cc(C)c(/C=C2\C(=O)Nc3ccccc32)[nH]1`, for which the activation was 92.6% (active).

With `COc1c(C(=O)N2CCCC2)ccc2ccccc12`, the activation was 1.37% (inactive).

Turning to `COc1ccccc1CN1CCC(CNC(=O)c2cnn(-c3cccc(Cl)c3)c2C2CCN(C(=O)OC(C)(C)C)CC2)CC1`, the activation is 9.95% (inactive).

For the compound `c1ccc(-n2nnnc2NC2CCCCCC2)cc1`, the activation was 112% (active).

`Cc1cccc(NC(=O)Cn2c(C(F)(F)F)nc3ccccc32)c1C`: the activation is 2.74% (inactive).

As to `CCOC(=O)c1c(C)oc2ccc(N(C(=O)c3ccncc3)S(=O)(=O)c3ccc(CC)cc3)cc12`, the activation was 2.86% (inactive).

For `COc1ccccc1CNC(=O)CCn1c(=O)c2ccccc2n(CC(=O)Nc2ccc(Br)cc2F)c1=O`, the activation is 0.0005% (inactive).

The values are drawn from PubChem BioAssay AID504660 (National Center for Advancing Translational Sciences (NCATS), 2011).
